Measured values from PubChem BioAssay (NCATS).
Records with an inconclusive call do not appear. Where a call stands in place of a potency, no number is given. Active and inactive are the calls of the source. Unless noted, the call rests on the fitted dose curve; in most records, active means well fitted curve in the direction sought with a large enough effect; inconclusive means small, poorly fitted or top-dose-only effect, or another doubt; inactive means no such curve, though single readings can be large; an effect the other way counts as inactive or inconclusive. Peptide text beside a SMILES is read from it.

Tests used:
[1] = molecular target: Cytochrome P450 3A4 (Homo sapiens) (UniProt P08684); test: qHTS Assay for Inhibitors and Substrates of Cytochrome P450 3A4 (AID 884); further: nearly all actives have a fitted effect of over 50% in size
Method in brief: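 Luminescent readout of luciferin produced by CYP3A4 (20 nM) dealkylation of Luciferin-PPXE, 25 uM (its KM). NADPH-driven reaction ran 60 min at RT after 10 min compound preincubation; data scaled to 57 uM ketoconazole as 100% inhibition.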

[2] = Confirmation and Secondary Assay for Modulators of Hemoglobin Beta Chain Splicing at IVS2 654 locus (AID 910);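 further: HeLa cells stably carrying EGFP split by mutant beta-globin IVS2-654 intron; per-well total GFP intensity by laser scanning cytometry after 2-day treatment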
Method in brief: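 Readout: per-well total peak green fluorescence (488 nm ex, 500–520 nm em) from objects 5–250 µm, reflecting correct splicing of an EGFP-654 reporter. Compounds were applied for 2 days at 37 °C to overnight-plated HeLa EGFP-654 cells; controls were DMSO and 500 nM IVS2-654 PNA.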

[3] = Confirmation and Secondary Assay for Modulators of Hemoglobin Beta Chain Splicing at IVS2 705 locus (AID 930);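 further: HeLa cells stably expressing the EGFP-705 splicing reporter; GFP fluorescence per well restored by corrected splicing of the IVS2-705 intron in EGFP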
Method in brief: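 First, HeLa EGFP-705 cells are seeded at 500/well in Optimem with 2% FCS and left overnight. Next, compound or DMSO is added for 2 days. Finally wells are laser-scanned and total peak GFP intensity scored.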

[4] = qHTS Assay for Lipid Storage Modulators (AID 1519; calls by dose curve); conditions: Drosophila S3 cells, BODIPY lipid droplet/cell ratio, laser cytometry, cells loaded with oleic acid; for activity change, negative = inhibition: at 57.5 µM (top of the series)
Method in brief: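 Cells seeded at 5,000 per well were treated with compounds over a concentration series and loaded with oleic acid (400 uM, as added). Lipid droplet fluorescence (488 nm excitation, 500-530 nm channel) was read by laser-scanning cytometry and normalized to 20 uM Triacsin C.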

[5] = molecular target: Ubiquitin carboxyl-terminal hydrolase 1 (Homo sapiens) (UniProt O94782); test: Inhibitors of USP1/UAF1: Pilot qHTS (AID 504865);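 further: rhodamine fluorescence freed from ubiquitin-rhodamine substrate followed over time; top concentration of the series differs between compounds; nearly all actives have a fitted effect of over 35% in size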
Method in brief: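 Deubiquitinase activity followed as kinetic rhodamine fluorescence release from 150 nM Ub-Rho. 1 nM USP1/UAF1 with compound, after 15 min room-temperature preincubation, in HEPES pH 7.8 buffer containing TCEP, EDTA, BSA and Tween-20.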

[6] = molecular target: Cytochrome P450 3A4 (Homo sapiens) (UniProt P08684); test: qHTS Assay for Activators of Cytochrome P450 3A4 (AID 885); further: nearly all actives have a fitted effect of over 65% in size
Method in brief: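 Luminescent readout of luciferin formed from 25 uM Luciferin-PPXE (KM level) by 20 nM CYP3A4 in 200 mM KPO4, with 60 min NADPH-driven reaction at room temperature after 10 min compound exposure. Ketoconazole (57 uM) defined 100% inhibition.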

[7] = measured here: cell count channel max response
[8] = measured here: lipid channel max response

Chain of Ubiquitin carboxyl-terminal hydrolase 1 (Homo sapiens) (O94782 whole entry, looked up): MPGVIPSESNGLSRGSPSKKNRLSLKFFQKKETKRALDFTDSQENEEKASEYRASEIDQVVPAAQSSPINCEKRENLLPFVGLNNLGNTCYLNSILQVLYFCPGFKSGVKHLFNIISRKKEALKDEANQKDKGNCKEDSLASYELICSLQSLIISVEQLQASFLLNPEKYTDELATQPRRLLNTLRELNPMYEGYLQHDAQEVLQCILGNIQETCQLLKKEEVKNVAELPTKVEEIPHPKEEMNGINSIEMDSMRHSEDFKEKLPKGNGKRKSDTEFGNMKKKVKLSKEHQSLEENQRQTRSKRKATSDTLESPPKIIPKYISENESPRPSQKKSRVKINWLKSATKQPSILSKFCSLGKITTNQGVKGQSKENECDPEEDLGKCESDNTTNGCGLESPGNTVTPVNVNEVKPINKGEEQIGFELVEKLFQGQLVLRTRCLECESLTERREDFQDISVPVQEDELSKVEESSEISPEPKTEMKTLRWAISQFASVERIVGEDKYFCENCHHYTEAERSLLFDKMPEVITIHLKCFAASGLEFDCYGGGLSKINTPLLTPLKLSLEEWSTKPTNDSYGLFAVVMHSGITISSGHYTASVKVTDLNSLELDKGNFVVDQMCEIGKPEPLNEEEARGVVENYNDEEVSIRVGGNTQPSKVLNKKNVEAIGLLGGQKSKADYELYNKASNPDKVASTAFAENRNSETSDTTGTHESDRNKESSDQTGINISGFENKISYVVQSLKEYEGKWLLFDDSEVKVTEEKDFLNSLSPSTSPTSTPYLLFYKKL
Chain of Cytochrome P450 3A4 (Homo sapiens) (P08684 whole entry, looked up): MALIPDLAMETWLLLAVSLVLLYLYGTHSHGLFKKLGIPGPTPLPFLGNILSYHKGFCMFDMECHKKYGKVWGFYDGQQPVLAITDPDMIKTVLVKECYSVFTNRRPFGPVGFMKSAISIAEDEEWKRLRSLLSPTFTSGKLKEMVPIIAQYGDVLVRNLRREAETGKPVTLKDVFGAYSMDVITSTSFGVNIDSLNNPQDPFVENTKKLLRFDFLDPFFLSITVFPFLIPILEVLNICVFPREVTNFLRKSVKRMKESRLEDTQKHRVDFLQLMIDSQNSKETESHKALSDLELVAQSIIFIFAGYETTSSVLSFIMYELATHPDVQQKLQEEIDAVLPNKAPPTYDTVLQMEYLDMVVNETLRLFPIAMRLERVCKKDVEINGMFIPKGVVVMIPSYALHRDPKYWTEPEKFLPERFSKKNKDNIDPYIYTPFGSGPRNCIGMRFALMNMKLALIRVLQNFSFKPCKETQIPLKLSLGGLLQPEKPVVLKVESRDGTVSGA

SMILES	Potency [1]	Potency [2]	Potency [3]	activity change, negative = inhibition [4]	max response [4, 7]	max response [4, 8]	Potency [5]	Potency [6]
CCNC(=O)CCC(N)C(=O)O (stereo not given)	inactive	inactive	inactive	2.77% (inactive)	9.46%	16.9%	inactive	
CC(C)(O)C1CC[C@@]2(C)C3CCC4[C@@]5(C)CCCC(C)(C)C5C(O)C[C@]4(C)[C@]3(C)CC[C@@H]12 (stereo not given in full)	inactive	inactive	inactive	5.94% (inactive)	19.9%	27.3%	inactive	
COc1cc(O)c(C(=O)O)c(O)c1	inactive	inactive	inactive	4.12% (inactive)	1.93%	6.74%	inactive	
CC(C)C(N)C(=O)NC(Cc1c[nH]c2ccccc12)C(=O)O (stereo not given)	inactive	inactive	inactive	7.82% (inactive)	15.4%	28.4%	inactive	
COc1c(O)cc2c(c1O)C1OC(CO)C(O)[C@H](O)[C@H]1OC2=O (stereo not given in full)	inactive	inactive	inactive	6.03% (inactive)	7.39%	14.2%	inactive	
COc1cccc(/C=C/C(=O)O)c1C(C)C	inactive	inactive	inactive	9.75% (inactive)	13%	26.7%	inactive	
O=C(/C=C/C(=O)Oc1ccccc1C(=O)O)Oc1ccccc1C(=O)O	inactive	inactive	inactive	7.98% (inactive)	4.07%	13.2%	inactive	
OCc1ccccc1O[C@H]1OC(CO)C(O)C(O)C1O (stereo not given in full)	inactive	inactive	inactive	3.66% (inactive)	2.55%	8.97%	inactive	
O=c1[nH]c(Cl)nc2c1ncn2C1OC(CO)C(O)C1O (stereo not given)	inactive	inactive	inactive	5.69% (inactive)	2.53%	10.3%	inactive	
COc1ccc(-c2coc3cc(O)ccc3c2=O)c(OC)c1O	inactive	inactive	inactive	-3.58% (inactive)	12.3%	2.49%	inactive	
CC(=O)NC(CC(=O)O)C(=O)NC(CCC(=O)O)C(=O)O (stereo not drawn) (Ac-Asp-Glu-OH; configuration not given here)	inactive	inactive	inactive	4.52% (inactive)	12.9%	18.5%	inactive	
CC(=O)OC1CCC2(O)CC1(C)CCC1C2CC1(C)C (stereo not given)	inactive	inactive	inactive	0.291% (inactive)	16.4%	18.1%	inactive	
CC(C)CC(NC(=O)CN)C(=O)NC(Cc1ccccc1)C(=O)O (stereo not drawn) (H-Gly-Leu-Phe-OH; configuration not given here)	inactive	inactive	inactive	6.28% (inactive)	3.97%	11.6%	inactive	
CC(=O)OCC1OC(n2c(Br)nc3c(=O)[nH]c(N)nc32)C(OC(C)=O)C1OC(C)=O (stereo not given)	inactive	inactive	inactive	1.02% (inactive)	9.1%	10.5%	inactive	
COC(=O)Oc1ccccc1C(=O)O	inactive	inactive	inactive	5.3% (inactive)	15.1%	21.1%	inactive	
CN(C)C1C(=O)C(C(N)=O)=C(O)[C@@]2(O)C(=O)C3=C(O)c4c(O)ccc(Cl)c4C(O)[C@H]3C[C@@H]12 (stereo not given in full)	inactive	inactive	inactive	5.54% (inactive)	25.6%	35.5%	inactive	
CC(=O)Oc1ccc2c(c1)CCC1C2CC[C@@]2(C)C1CC(OC(C)=O)C2OC(C)=O (stereo not given in full)	inactive	inactive	inactive	5.31% (inactive)	10.1%	17.4%	inactive	
C/C1=C/CC(C)(C)/C=C/C/C(C)=C/CC1	inactive	inactive	inactive	0.556% (inactive)	16.1%	16.9%	inactive	
C[C@@H]1/C(=N/O)CC2C[C@@H]1C2(C)C	inactive	inactive	inactive	2.67% (inactive)	9.02%	13.7%	inactive	
O=C(NCO)c1cccnc1	inactive	inactive	inactive	5.95% (inactive)	14.8%	25.7%	inactive	
COc1c2ccccc2nc2occc12	inactive	inactive	inactive	9.64% (inactive)	24.3%	38.1%	inactive	
CCOC(=O)C(CCc1ccccc1)NC(C)C(=O)N1CCCC1C(=O)O (stereo not given)	inactive	inactive	inactive	10.8% (inactive)	9.89%	24.1%	inactive	
CCN1CCN(C(=O)NC(C(=O)NC2C(=O)N3C2SC(C)(C)C3C(=O)O)c2ccccc2)C(=O)C1=O (stereo not given)	inactive	inactive	inactive	7.43% (inactive)	-3.83%	0.752%	inactive	
CC(=O)OC/C=C(\C)CC/C=C(\C)CC/C=C(\C)CC/C=C(\C)CC/C=C(\C)CC/C=C(\C)CC/C=C(\C)CC/C=C(\C)CCC=C(C)C	inactive	inactive	inactive	1.76% (inactive)	7.11%	8.78%	inactive	
C=C(C)C1CC[C@]2(CO)CC[C@@]3(C)[C@H](CCC4[C@@]5(C)CCC(O)C(C)(C)C5CC[C@@]43C)C12 (stereo not given in full)	inactive	inactive	inactive	-2.93% (inactive)	-9.58%	-12.7%	inactive	

SMILES	Potency [1]	Potency [2]	Potency [3]	activity change, negative = inhibition [4]	max response [4, 7]	max response [4, 8]	Potency [5]	Potency [6]
CC(=O)OCC1OC(n2cnc3c(=O)[nH]cnc32)C(OC(C)=O)C1OC(C)=O (stereo not given)	inactive	inactive	inactive	3.9% (inactive)	9.07%	13.2%	inactive	
CCCCCC1C(=O)CCC1CC(=O)O (stereo not given)	inactive	inactive	inactive	5.46% (inactive)	21.6%	28.3%	inactive	
NC1=NCCN1CC(=O)O	inactive	inactive	inactive	4.53% (inactive)	1.34%	10.9%	inactive	
COc1cc2c(cc1OC)C1(O)C(=O)c3ccc(O)c(C(=O)O)c3OC1CO2 (stereo not given)	inactive	inactive	inactive	8.88% (inactive)	8.21%	21.1%	inactive	
CC(=O)OCC(=O)[C@@]1(O)CCC2C3CCC4=CC(=O)CC[C@@]4(C)[C@]3(F)C(O)C[C@]21C (stereo not given in full)	inactive	inactive	inactive	4.35% (inactive)	21.1%	29.1%	inactive	
OCC1OC(n2cnc3c(Cl)nc(Cl)nc32)C(O)C1O (stereo not given)	inactive	inactive	inactive	6.74% (inactive)	16.5%	22.9%	inactive	
COc1cc(/C=C/C(=O)O)cc(OC)c1OC	inactive	inactive	inactive	3.87% (inactive)	9.64%	14.9%	inactive	
CCC(CO)NCCNC(CC)CO (stereo not given)	inactive	inactive	inactive	-3.77% (inactive)	8.09%	6.63%	inactive	
COc1ccc2c(C)cc(=O)oc2c1	inactive	inactive	inactive	8.28% (inactive)	31.7%	42.1%	inactive	
CC1(C)CC[C@]2(C(=O)O)CC[C@@]3(C)C(=CCC4[C@@]5(C)CCC(O)[C@@](C)(CO)C5CC[C@@]43C)C2C1 (stereo not given in full)		inactive	inactive	1.32% (inactive)	5.6%	17.6%	inactive	inactive
CC(=O)NC(CCC(=O)O)C(=O)O (stereo not given)	inactive	inactive	inactive	11.4% (inactive)	14.5%	27.6%	inactive	
C#C[C@@]1(O)CCC2C3CCC4=CC(=O)CCC4C3CC[C@@]21CC (stereo not given in full)		inactive	inactive	8.95% (inactive)	17.8%	32.9%	inactive	inactive
O=c1c(O)c(-c2ccccc2)oc2cccc(O)c12		inactive	inactive	9.45% (inactive)	9.77%	18.2%	inactive	inactive
OC1C2COC(O2)[C@H](O)C1O (stereo not given in full)	inactive	inactive	inactive	7.67% (inactive)	12.6%	22.2%	inactive	
COc1c(O)cc2c(-c3ccccc3)cc(=O)oc2c1OC		inactive	inactive	5.27% (inactive)	6.33%	14.2%	inactive	inactive
COc1ccc(-c2cc(=O)c3c(O)cc(O[C@@H]4OC(COC5OC(C)C(O)C(O)[C@@H]5O)C(O)C(O)C4O)cc3o2)cc1 (stereo not given in full)	inactive	inactive	inactive	5.1% (inactive)	-4.97%	1.77%	inactive	
Nc1ncnc2c1nc(Cl)n2C1OC(CO)C(O)C1O (stereo not given)	inactive	inactive	inactive	3.24% (inactive)	5.55%	12.1%	inactive	
CCC1OC(=O)C(C)[C@@H](O[C@H]2C[C@@](C)(OC)C(O)C(C)O2)C(C)[C@@H](O[C@@H]2OC(C)CC(N(C)C)C2O)[C@](C)(O)CC(C)/C(=N\OCOCCOC)[C@H](C)C(O)[C@]1(C)O (stereo not given in full)	inactive	inactive	inactive	7.24% (inactive)	27.8%	41%	inactive	
COc1cccc(O)c1O		inactive	inactive	7.71% (inactive)	9.09%	20.7%	inactive	inactive
S=c1ccss1		inactive	inactive	7.62% (inactive)	5.82%	13.7%	inactive	inactive
Oc1ccc2c(c1)OC(c1ccc(O)c(O)c1)C(O)C2 (stereo not given)		inactive	inactive	6.52% (inactive)	-5.73%	1.34%	inactive	inactive
C/C=C1\C2C=C(C)C[C@@]1(N)c1ccc(=O)[nH]c1C2	inactive	inactive	inactive	13.7% (inactive)	9.87%	26.4%	inactive	
COc1ccc(-c2cc(=O)c3c(O)c(OC)c(OC)c(OC)c3o2)cc1OC		inactive	inactive	-11% (inactive)	-6.36%	-17.8%	inactive	inactive
CCOC(=O)CCCCCCCCCCCCC1C=CCC1 (stereo not given)	inactive	inactive	inactive	1.66% (inactive)	9.42%	10.7%	inactive	
CC1(C)CCCC2(C)C3C(O)CC2(C)C(O)C31 (stereo not given)		inactive	inactive	1.58% (inactive)	-2.66%	-0.711%	inactive	inactive
